Source: PubChem
The list is not random: actives were taken first. Their share in the collection is about 7.9%.
HCMV inh: qHTS Assay for inhibitors of the human cytomegalovirus (HCMV); AID 1259415, 2018; HFF cells, HCMV-luciferase reporter, 72 h; stronger effect = lower value; 4.5% of 410,000 active; activity change, negative = inhibition, % at 57.5 µM; in the data active = activity change below about -60%; inconclusive = no clear call, values can overlap the other calls; inactive = above about -39%
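After 16 h attachment at 37C, HFF cells received test compound and HCMV-luciferase (1 PFU/cell); reporter luminescence read 72 h later, data normalized against buffer-only and known inhibitor Salinomycin.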
FMDV inh: High Throughput Screening for Foot and Mouth Disease Virus Antivirals. FMDV antiviral cell-based qHTS. Potency, µM (doses to about 57.9 µM), for the others: at the top dose activity change, negative = inhibition, usual class: inhibitors. 1.2% of 410,000 active. AID 1159524, 2015; calls by dose curve; tested in HEK293T cells; also: read-out not given here; potency is read from the fitted curve at half-maximal effect; nearly all actives have a fitted effect of over 45% in size
Marburg entry inh: qHTS for inhibitors of binding or entry into cells for Marburg Virus; Marburg virus pseudotyped entry inhibition, cell reporter; Potency, µM (highest dose often 37.8 µM), for the others: at the top dose activity change, negative = inhibition, most hits filed as inhibitors; 1.8% of 300,000 active; AID 540276, 2011; calls by dose curve; tested in HEK293 cells; also: potency is read from the fitted curve at half-maximal effect
LASV entry inh: qHTS for Inhibitors of binding or entry into cells for Lassa Virus | 1.2% of 300,000 active | Potency, µM (highest dose often 37.9 µM), for inactives: top-dose activity change, negative = inhibition, usual class: inhibitors | Lassa virus pseudotype entry inhibition, cell reporter; calls by dose curve; tested in HEK293 cells; also: potency is read from the fitted curve at half-maximal effect; nearly all actives have a fitted effect of over 50% in size
HCV inhibitor: qHTS Assay for Inhibitors of Hepatitis C Virus (HCV); Huh7.5.1 HCVcc-Cre infection, luciferase reporter, 44 h; 3.4% of 340,000 active; AID 651820, 2012; Potency, µM (doses to about 41.8 µM), inactives show at the highest dose activity change, negative = inhibition, usual class: inhibitors; active = well fitted inhibition curve with a large enough effect; inconclusive = small, poorly fitted or top-dose-only effect, or another doubt; inactive = no such curve, though single readings can be large or run the other way; also: potency is read from the fitted curve at half-maximal effect
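HCVcc-Cre virus at an moi near 0.5 was added right after compound to cells cultured 4 h from seeding (1,000 cells/well). Luciferase activity was determined 44 h later, 15 min after substrate addition at RT.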
* = called active by the depositor; ? = inconclusive; . = no result given; [ ] = another dose, or the depositor's remark. % is scaled to controls: 0 for no effect and ±100 for the full control effect.

SMILES | HCMV inh | FMDV inh | Marburg entry inh | LASV entry inh | HCV inhibitor
COc1cccc(N2CCN(C(=O)c3nc(-c4ccc(Cl)cc4)n4c3CCCCC4)CC2)c1 | 14 | 0% | . | ? | .
COc1ccc(C(C(=O)NC(C)(C)C)N(C(=O)CCC(=O)Nc2cc(C)on2)c2ccc(C)c(C)c2)cc1 (stereo not drawn) | -11 | -16% | ? | ? | ?
CCc1ccc(-n2c(=O)c3ccc(C(=O)NCCc4ccccc4)cc3n(Cc3ccccc3C#N)c2=O)cc1 | 26 | 0% | ? | 2%[46.1 µM] | .
Cc1cnc(CNC(=O)c2c3n(c(C)cc2=O)-c2ccccc2SC(c2ccsc2)C3)cn1 (stereo not drawn) | . | -15% | . | . | .
O=C(Nc1cccc(S(=O)(=O)N2CCCCC2)c1)C1CC(=O)N(c2ccc3c(c2)OCCO3)C1 (stereo not drawn) | -30 | ? | . | . | 13µM*
O=C(NN1C(=O)NC2(CCCCC2)C1=O)c1ccc(-c2ccc(Cl)cc2)o1 | -10 | ? | 13% | -8% | 11µM*
Cc1nn(-c2ccccc2)c(-n2cccc2)c1C(=O)N1CCN(c2ccccc2)CC1 | 3 | -30% | 11%[46.1 µM] | 20%[46.1 µM] | .
COc1ccccc1/C=C/CN1CCCC(CCC(=O)NCc2ccccc2F)C1 (stereo not drawn) | 2 | -13% | 6.3µM* | ? | -13%
COc1ccccc1NC(=O)CSc1nc2sc(C)c(C)c2c(=O)n1C | 10 | -22% | -1%[46.1 µM] | -5%[46.1 µM] | 10µM*
CC1(C)Cc2cccc(Oc3cc(NN4CCCCC4)c([N+](=O)[O-])cc3[N+](=O)[O-])c2O1 | -18 | -29% | . | . | -7%
CCc1ccc(C(=O)c2cn(CC(=O)Nc3ccc4c(c3)OCO4)c3ccc(OC)cc3c2=O)cc1 | -8 | 6% | ? | -2%[46.1 µM] | .
C=CCNc1nc(C(=O)OC(C)C(=O)c2ccc(C)cc2)cs1 (stereo not drawn) | -19 | 44% | . | . | -20%
CC(C)c1ccc(CN2C(=O)C(n3cccc3)c3ccccc32)cc1 (stereo not drawn) | -5 | . | . | . | .
COc1ccc(-c2cn[nH]c2-c2ccc(OCc3ccc(F)cc3)cc2O)cc1OC | ? | 25µM* | ? | ? | ?
CC(C)N1CCN(c2ccncc2S(=O)(=O)N2CCN(C)CC2)CC1 | 32 | -1% | . | . | .
Fc1cccc(Cc2c(-c3ccco3)nc3ccc(Br)cn23)c1 | 57 | 35µM* | . | . | .
COc1ccccc1-c1cc(NC=O)c2ncc(-c3ccc(S(C)(=O)=O)cc3)n2c1 | 284 | -7% | . | . | .
Cn1ncc([N+](=O)[O-])c1C(=O)Nc1nccs1 | -64* | -6% | 0% | 16% | 8%
Cc1onc(-c2ccccc2)c1C(=O)Nc1ccc(Cl)c(S(=O)(=O)N2CCOCC2)c1 | -103* | ? | . | . | -2%
Cc1ccccc1OCC(=O)NNC(=O)CSc1nc(N)cc(N)n1 | 9 | -7% | -13%[46.1 µM] | -3% | 11%
CC1=CC(C)(C)Nc2ccc(OC(=O)CN3C(=O)c4cccc5cccc(c45)C3=O)cc21 | -78* | ? | -20% | -3% | ?
COc1ccc(/C(C)=N/NC(=O)c2cccc(S(=O)(=O)N3CCCC3)c2)c(O)c1 | -90* | -26% | ? | ? | 3.2µM*
O=P(c1ccccc1)(c1ccccc1)c1nc(-c2ccc(Cl)cc2)oc1N1CCOCC1 | -88* | -24% | ? | -29% | 10µM*
O=C(Nc1ccc2nc(-c3ccccc3)[nH]c2c1)c1cccs1 | -79* | . | -4% | -16% | ?
O=C(c1cccs1)N1C[C@H](O)[C@H](n2cc(C3CC3)nn2)C[C@@H]1c1ccc(Cl)cc1 | . | . | . | -15%[46.1 µM] | .
SMILES | HCMV inh | FMDV inh | Marburg entry inh | LASV entry inh | HCV inhibitor
COc1ccccc1N1CCN(CCCCNC(=O)c2ccc3ccccc3c2)CC1 | -7 | ? | 8.9µM* | . | ?
CCOC(=O)N1CCN(C(=O)Cc2c(C(=O)O)n(C)c3ccccc23)CC1 | ? | -8% | 8%[46.1 µM] | -2% | 3.5µM*
CCOc1ccccc1Nc1cc2n(c(=O)n1)CCc1cc(OC)c(OC)cc1-2 | 80 | -15% | ? | ? | -19%
O=C1CCCc2oc3c(cc(NS(=O)(=O)c4ccc5c6c(cccc46)C(=O)N5)c4ccccc43)c21 | ? | -9% | 11µM* | 3%[46.1 µM] | ?
CC(=O)NC(CC(=O)Nc1ccc(S(=O)(=O)N2CCCC2)cc1)c1ccccc1 (stereo not drawn) | 14 | -19% | -3% | -3% | -4%
CCN1C(=O)NC(c2cccc(C(F)(F)F)c2)C(C(C)=O)=C1C (stereo not drawn) | . | . | 12%[14.2 µM] | ? | .
CC[C@]1(c2ccccc2OC)ON(c2ccccc2C(F)(F)F)C1=O | -29 | 22µM* | . | . | ?
CC(C)CC(O)(c1ccccc1)C(CN1CCOCC1)c1ccccc1 (stereo not drawn) | ? | -23% | -10%[46.1 µM] | -5%[46.1 µM] | 6%
Cc1ccc(Nc2c3c(nc4nncn24)CCC3)cc1 | 0 | 21% | 1%[46.1 µM] | -6%[46.1 µM] | .
Cc1ccc(S(=O)(=O)N2CCN(Cc3ccccc3)CC2)cc1 | -60* | -27% | 2% | . | -17%
O=C1C=CCC(/C=C/c2ccccc2)O1 (stereo not drawn) | ? | ? | 8.2µM* | ? | -6%[8.37 µM]
Cc1cnc(C(=O)NCc2c(C)ncc3c2CCN(C(=O)/C=C/c2cccs2)C3)cn1 | . | -8% | . | . | .
CC(C)=C(NC(=O)c1ccccc1Br)C(=O)NCCc1nc2ccccc2[nH]1 | -24 | 8% | -7% | -3% | -11%
CCN(CC(=O)Nc1c(F)cccc1F)C(=O)c1ccc2c(c1)C(=O)N(c1ccccc1C)C2=O | -26 | -19% | . | . | .
Cc1cc(C)n(CC(=O)NNC(=O)CCCOc2ccc(Cl)cc2C)n1 | -61* | -21% | -5% | 11% | -13%
O=C(CN1Cc2ccccc2OC(c2ccccc2)C1)NCc1cccnc1 (stereo not drawn) | . | 54% | . | . | .
O=C(NCc1cccnc1)c1ccccc1CCc1ccccc1 | -26 | -9% | . | . | -4%
Cc1ccc(S(=O)(=O)N2CCCCC2)cc1 | -27 | -15% | . | . | 6%
COc1ccc(NC(=O)CSc2nc3cc(OC)c(OC)cc3c3nc(-c4ccccc4)nn23)cc1Cl | -2 | -20% | -5%[46.1 µM] | 7%[46.1 µM] | .
CCN(CC)c1cc(C)c2cc(NC(=O)/C=C/c3cc(OC)c(OC)c(OC)c3)ccc2n1 | -100* | -23% | ? | ? | .
CCN(CC)CCCNC(=O)c1cc(-c2ccc(O)cc2)on1 | 24 | -22% | . | . | -7%
CCn1c(COc2ccc(C)cc2)nnc1SCc1nc2ccccc2[nH]1 | -65* | ? | ? | -14% | 14µM*
CCOc1ccc(CCN2C(=S)N([C@@H](Cc3ccc(O)cc3)CN3CCC[C@@H]3CN3C(=S)NC[C@@H]3CC(C)C)C[C@@H]2Cc2ccc(O)cc2)cc1 | -63* | -4% | . | . | .
CN1CCN(c2nc(-c3ccc(Cl)cc3)nc3ccccc23)CC1 | 67 | -25% | ? | ? | -26%
O=C(COC(=O)c1ccccc1Nc1ccc(SC(F)F)cc1)NC1CC1 | -71* | 3% | ? | -1% | -29%
COc1ccc(C)cc1Nc1c2c(nc3ccccc13)CCC2 | -88* | ? | ? | ? | ?
O=C(NCc1ccccc1)c1ccc(S(=O)(=O)N2CCCc3ccccc32)cc1 | -21 | -5% | ? | ? | 13µM*
O=C(COC(=O)Cc1c(F)cccc1Cl)NCc1ccc2c(c1)OCO2 | 29 | -2% | -3% | 8% | -10%
